# Source: PubChem BioAssay (Paczesny and Yang Labs, IUPUI and University of Michigan)
# The entries come from a sample that favours hits as a whole.
# ST2 IL33 inh: IL1RL1 inhibition | Q01638 | AlphaLISA ST2-Fc/biotin-IL-33 interaction, 1 h | inhibition, % for hits at 17 µM | 78,000 tested, 2.3% active | AID 1259354; in the data active = inhibition above about 30%
# Target sequence (Q01638 whole entry, looked up): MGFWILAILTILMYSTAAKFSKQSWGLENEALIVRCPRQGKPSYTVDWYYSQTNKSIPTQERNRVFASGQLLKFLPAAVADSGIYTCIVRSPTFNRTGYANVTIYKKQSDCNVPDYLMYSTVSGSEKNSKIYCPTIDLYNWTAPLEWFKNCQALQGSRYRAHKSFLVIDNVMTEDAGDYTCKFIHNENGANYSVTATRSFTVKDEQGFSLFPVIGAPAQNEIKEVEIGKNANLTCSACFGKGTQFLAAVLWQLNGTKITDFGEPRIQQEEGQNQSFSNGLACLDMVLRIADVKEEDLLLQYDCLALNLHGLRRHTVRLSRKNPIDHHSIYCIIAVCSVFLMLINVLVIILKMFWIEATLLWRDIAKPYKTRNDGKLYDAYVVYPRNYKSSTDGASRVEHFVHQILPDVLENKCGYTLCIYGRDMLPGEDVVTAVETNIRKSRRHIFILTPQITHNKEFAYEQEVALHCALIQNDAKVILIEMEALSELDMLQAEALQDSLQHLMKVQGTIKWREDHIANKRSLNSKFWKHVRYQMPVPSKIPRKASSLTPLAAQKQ
# * hit, by the source's call; i = inactive; ! = not confirmed by another sample.
SMILES,ST2 IL33 inh
CCOC(=O)c1c(NC(=O)c2sc3ccccc3c2Cl)sc2c1CCN(C)C2,38.0%*
Cc1nc(N2C[C@@H]3C[C@H](C2)[C@@H]2CCCC(=O)N2C3)cc(-n2cccn2)n1,i
Cc1ccc(S(=O)(=O)N2CCN(c3ccccc3)CC2)cc1,i
O=C(NCCCN1CCN(c2cccc(Cl)c2)CC1)c1ccc2nc3ccccc3c(=O)n2c1,i
FC(F)(F)c1ccc2nnc(-c3cccc(I)c3)n2c1,54.0%*
Cc1ccc(N=Cc2cc(Cl)cc([N+](=O)[O-])c2O)c(O)c1,35.0%*
NCC1Cc2cc(-c3ccc(S(N)(=O)=O)cc3F)cc(Cl)c2O1 (stereo not drawn),i
O=C(O)c1cc(-c2ccc(Br)cc2)nc2ccc(Cl)cc12,i
CC(=O)Nc1nc2ccc(OC(F)(F)F)cc2s1,i
COc1ccc(C2=N/C(=C\c3cccc(OC)c3OC)C(=O)O2)cc1[N+](=O)[O-],i
COc1cc(OC)c(C=Nc2cc([N+](=O)[O-])ccc2C)cc1Br,i
CN(Cc1ccc(-n2cccn2)cc1)C(=O)C(=O)c1cccs1,i
Cc1ccccc1-n1cc(CN(C)S(=O)(=O)NCc2ccccc2)cn1,i
Cc1ccc(C2(O)CCN(c3nc4ccccc4s3)CC2)nc1,i
COCCNC(=O)[C@@H](C)[C@@H]1CC[C@@]2(C)CC[C@H](NC(=O)C3CC3)[C@@H](C)[C@@H]2[C@H]1O,i
OCCn1c(-c2ccc(Cl)c(Cl)c2)csc1=Nc1ccccc1,48.0%*
O=C1CSC(c2ccc(Cl)cc2)N1c1ccc(Br)cc1 (stereo not drawn),i
COc1ccc2nc3oc(C(=O)Nc4ccccc4F)cc3cc2c1,i
O=c1[nH]nc(SCc2ccc(Br)cc2)c(=O)[nH]1,i
C=C(C(=O)O)[C@@H]1CC[C@@]2(C)C=CC(=O)[C@@H](CCC3(O)C(=O)C=C[C@]4(C)CC[C@@H](C(=C)C(=O)O)C[C@@H]34)[C@@H]2C1 (stereo partly drawn),i
Cc1ccc(C2C3=C(Nc4c2c(=O)[nH]c(=O)n4C)c2ccccc2C3=O)cc1Cl (stereo not drawn),32.0%*
O=C(Nc1ccc(Cl)c(C(=O)c2ccccc2)c1)c1cc(=O)c2ccccc2o1,i
COc1cccc(NC(=O)c2ccc(C(=O)Nc3cccc(OC)c3)cc2)c1,i
CSc1ccc(NC(=O)c2sc3nc(-c4ccc(F)cc4)ccc3c2N)cc1,44.0%*
O=C(CCCn1c(=O)c2sccc2n(Cc2ccc([N+](=O)[O-])cc2)c1=O)NCc1ccco1,i
SMILES,ST2 IL33 inh
CCC(C)NC(=O)c1ccc2nc(N)sc2c1 (stereo not drawn),i
Cc1nn2c3c(sc2nc1=O)C(=O)N(c1ccc(F)c(Cl)c1)C3=O,i
C[C@H](C(=O)NCCN1CCOCC1)C1CC[C@@]2(C)Cc3sc(-c4ccccc4)nc3[C@@H](C)[C@@H]2[C@H]1O (stereo partly drawn),i
O=C1c2ccccc2C(=O)C1C1=Nc2ccccc2NC(c2ccccc2)C1 (stereo not drawn),31.0%*!
Cc1ccc2nsnc2c1NC(=O)COc1ccccc1[N+](=O)[O-],32.0%*
Cc1ccc(N=C2C(=O)N(CN3CCOCC3)c3ccccc32)cc1,i
CCn1c(C2CCN(Cc3cc4c(cc3OC)OCO4)CC2)nn(C)c1=O,i
O=C1N=C(N2CCN(CCO)CC2)S/C1=C\c1ccc(Br)cc1,i
CN1CCN(C(=O)C(C(=O)N2CCN(C)CC2)C23CC4CC(CC(C4)C2)C3)CC1,i
NC(CO)C(O)c1ccc([N+](=O)[O-])cc1 (stereo not drawn),i
COc1ccc(OC)c(Nc2nc(-c3sc(N)nc3C)cs2)c1,36.0%*
Cc1ccc(NC(=O)C(NS(=O)(=O)c2cccs2)C(C)C)cc1F (stereo not drawn),i
Cc1[nH]c(=O)[nH]c(=O)c1S(=O)(=O)N(CCc1ccccc1)Cc1ccccc1,i
O=C(Nc1ccc([N+](=O)[O-])cc1)c1cccc(S(=O)(=O)N2CCOCC2)c1,i
COc1ccc(N2C(=O)C3C(c4ccc(F)cc4)OC4(C(=O)c5ccccc5C4=O)C3C2=O)cc1 (stereo not drawn),i
Cc1ccc2nc(COc3cccc(NC(=O)c4cccc(Br)c4)c3)cc(=O)n2c1,i
Cc1cnc(SCCN2CCOCC2)nc1C1CCCN(C(=O)C2Cc3ccccc3O2)C1 (stereo not drawn),i
CCC(C)Oc1c(Cl)cc(-c2ncc[nH]2)cc1OC (stereo not drawn),i
O=[N+]([O-])c1ccc(C2CSc3c4ncnc-4ncn32)cc1 (stereo not drawn),i
O=C(O)CCCc1c[nH]c2ccccc12,i
CCOc1ccc(C(=O)Nc2ccc3oc(-c4ccncc4)nc3c2)cc1[N+](=O)[O-],i
N#Cc1ccc(-c2ccncc2)nc1SCc1ccc(F)cc1,34.0%*
Cc1ccc(C)c(NC(=O)CC(=O)NCCCN2CCCC2)c1,i
Cc1nc2ccccc2c2c1C(=O)N(Cc1cccnc1)C2=O,i
CCOc1cccc2sc(NC(=O)C3Cc4ccccc4O3)nc12 (stereo not drawn),i
SMILES,ST2 IL33 inh
COC(=O)c1c(NC(=O)CSc2nccn2C)sc2c1CCC(C(C)(C)C)C2 (stereo not drawn),35.0%*
CCOc1cccc2sc(N3CCN(c4ccccc4)CC3)nc12,i
Cc1nc(Sc2ccccc2)c2oc3ccccc3c2n1,i
CC1=NN(c2ccccc2)C(=O)C1C(c1cccc(Cl)c1)C(C#N)C#N (stereo not drawn),62.0%*
CCOc1cc(/C=C2\C(=O)Nc3ccc(Br)cc32)cc(Cl)c1O,33.0%*
CC1CCc2c(sc3nc(SCC(=O)NCc4ccccc4)n(C)c(=O)c23)C1 (stereo not drawn),i
COc1ccc(C2=N/C(=C\c3cccc(C(F)(F)F)c3)C(=O)O2)cc1OC,i
O=C(COc1nsnc1N1CCOCC1)Nc1ccc(OC(F)(F)F)cc1,i
Cc1c(Cl)c(C)c([N+](=O)[O-])c(O)c1C=Nc1ccc(F)cc1,i
Cc1ccc(S(=O)(=O)N2CCN(C(=O)c3ccccc3)C2)cc1[N+](=O)[O-],i
CCc1ccc(C(=O)c2c[nH]c3ccc(C)cc3c2=O)cc1,i
Nc1ccc(-c2ccc(F)cc2Cl)cn1,35.0%*
Cc1cnc2c(C(=O)N(C)C(C)Cc3ncccc3C)cnn2c1 (stereo not drawn),i
O=C1/C(=C/c2ccsc2)CS/C1=C\c1ccsc1,39.0%*
COc1ccc(/C=c2\sc3n(c2=O)CN(c2ccc4c(c2)OCO4)CN=3)cc1,31.0%*
COc1ccc(/C=C2/C=C(c3cc(OC)ccc3OC)OC2=O)c(OC)c1,40.0%*
CC(C)c1cc(C(=O)N2CCCC3(CN(C)C(=O)O3)C2)cs1 (stereo not drawn),i
O=C(NCCc1ccsc1)c1ccc2c(Cl)c3c(nc2c1)CCCC3,i
O=C1CCC(C(=O)NCC(CO)Cc2cccs2)=NN1 (stereo not drawn),i
C=CCOc1ccc(/C=C2/C(=O)N(c3ccc(Cl)c(Cl)c3)N=C2C)cc1OC,i
O=C1C(=Cc2cccn2-c2ccc(Br)cc2)C(=O)c2ccccc21,i
O=C(O)c1cccc(NS(=O)(=O)c2ccccc2)c1,i
CCOC(=O)c1c(NC(=O)c2ccc(S(=O)(=O)N3CCCC3)cc2)sc2c1CCCCC2,i
COc1cccc2c1OCC(C(=O)N(C)Cc1ccno1)C2 (stereo not drawn),i
O=S(=O)(c1ccccc1)n1cnc2ccccc21,i
CCN(CC)c1cc(C)c2cc(NC(=O)c3cnccn3)ccc2n1,i
c1ccc(-n2ccnc2)c(Cn2ccnc2-c2ccc3c(c2)OCO3)c1,i
